KCNH2 WT inh: KCNH2 (human, wildtype) channel inhibition; U2OS, BacMam KCNH2, thallium flux FluxOr; hits give low values; activity change, % at 1.84 µM; 340,000 compounds, 0.37% hits;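 active = maximum activity change below -70%; inconclusive = maximum activity change between -70% and -50%; inactive = maximum activity change above -50%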; note: % is set by controls: 0 for no effect and ±100 for the full control effect
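U2OS cells were transduced with wild-type KCNH2 virus (2.03 x 10^8 / mL) for 4 h at room temperature, then cultured overnight at 37 C. Thallium flux was read with FluxOr dye. Rate constants were normalized to DMSO controls.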
S-ASM inh: inhibitors of human secretory acid sphingomyelinase | P17405 | placental ASM, HMU-PC fluorogenic substrate, 60 min | Potency, µM (doses to about 57.5 µM), for the others: at the top dose activity change, negative = inhibition, most hits filed as inhibitors | 340,000 compounds, 0.006% hits; note: potency is the fitted concentration of half-maximal effect
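Fluorogenic HMU-PC substrate (9 uM final) is turned over by placental ASM in 60 min at 37 C after a 10 min compound preincubation. Reaction ended by alkaline stop (pH 10), with fluorescence read at 386/447 nm.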
Apoferritin bind: candidate novel general anesthetic via apoferritin binding | P02791 | apoferritin/1-aminoanthracene competitive binding, fluorescence | Potency, µM (top dose mostly 77.5 µM), inactives show at the highest dose activity change, negative = displacement, hits mostly inhibitors | 350,000 compounds, 0.074% hits | AID 485281; note: potency is the fitted concentration of half-maximal effect; % is set by controls: 0 for no effect and ±100 for the full control effect; nearly all actives have a fitted effect of over 20% in size
Target sequence (P02791 2-175 limits assumed): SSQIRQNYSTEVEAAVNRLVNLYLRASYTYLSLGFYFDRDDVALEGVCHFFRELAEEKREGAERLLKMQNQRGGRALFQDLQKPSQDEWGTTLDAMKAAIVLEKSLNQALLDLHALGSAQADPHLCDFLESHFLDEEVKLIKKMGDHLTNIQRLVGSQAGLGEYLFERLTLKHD
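10 uM apoferritin + 50% sat. 1-AMA, PBS; cpd 10 min RT; Ex380/Em535 endpoint; normalized to free probe vs complex; 4-param Hill fit; propofol titration as pos. ctrl.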
IDH1 R132H inh: inhibitors of human mutant IDH1 R132H; O75874; IDH1-R132H enzyme, NADPH consumption, diaphorase/resazurin fluorescence; Potency, µM (doses to about 76.6 µM), for the others: top-dose activity change, negative = inhibition, usual class: inhibitors; 390,000 compounds, 0.093% hits; AID 602179; note: potency is the fitted concentration of half-maximal effect; % is set by controls: 0 for no effect and ±100 for the full control effect; nearly all actives have a fitted effect of over 65% in size
Target sequence (O75874 whole entry R132H, stated change not applied): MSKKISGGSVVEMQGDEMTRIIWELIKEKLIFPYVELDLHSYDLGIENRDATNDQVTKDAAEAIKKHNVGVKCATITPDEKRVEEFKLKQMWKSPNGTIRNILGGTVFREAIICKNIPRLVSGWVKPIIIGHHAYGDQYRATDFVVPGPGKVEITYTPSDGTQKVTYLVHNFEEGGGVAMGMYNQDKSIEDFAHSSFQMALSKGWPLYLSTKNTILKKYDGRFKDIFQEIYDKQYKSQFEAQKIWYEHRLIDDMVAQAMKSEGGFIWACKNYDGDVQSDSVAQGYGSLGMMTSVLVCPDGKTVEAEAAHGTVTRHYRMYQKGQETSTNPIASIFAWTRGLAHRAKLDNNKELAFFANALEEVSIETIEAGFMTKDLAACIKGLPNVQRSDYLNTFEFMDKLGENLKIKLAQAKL
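IDH1-R132H (0.5 ug/mL dispensed) in pH 7.5 Tris buffer was preincubated 30 min with compound, then given a substrate mix of 0.016 mM NADPH and 2 mM alpha-KG for 80 min at room temperature; remaining NADPH was read by diaphorase/resazurin fluorescence.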
KCNH2 3.1 inh: inhibitors of human KCNH2 3.1 potassium channel isoform; U2OS KCNH2 3.1, thallium flux FluxOr; hits give low values; activity change, % (tested at about 1.8 µM); 340,000 compounds, 0.95% hits; AID 720553;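 active = maximum activity change below -70%; inconclusive = maximum activity change from -70% to -50%; inactive = maximum activity change above -50%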;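 note: thallium influx rate constant from kinetic fluorescence after stimulation buffer; % is set by controls: 0 for no effect and ±100 for the full control effect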
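Channel expression came from 3.1 mutant virus (1.77 x 10^8 /mL) applied to suspended U2OS cells for 4 h. Flux was tracked with FluxOr dye plus Red40 quencher, and kinetic rate constants normalized to controls.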
The depositor's hits bear a star; i = inactive; ? = inconclusive; · = not tested or not shown; [ ] = another dose, or the depositor's remark. Compounds with a hit are over-represented: about 1.2% of the library has one in this group of screens. Unless noted, calls come from the whole dose curve; as a rule, active = well fitted inhibition curve with a large enough effect; inconclusive = small, poorly fitted or top-dose-only effect; inactive = no such curve, though single readings can be large or run the other way.

SMILES | KCNH2 WT inh | S-ASM inh | Apoferritin bind | IDH1 R132H inh | KCNH2 3.1 inh
COc1cccc(CNC(=O)C23CN(Cc4ccccc4)CC2C(c2ccc([N+](=O)[O-])cc2)=NO3)c1 (centres undefined) | -1 | 1% | -16% | -4% | -102*
O=C(NCCCn1ccnc1)/C(=C/c1cccs1)NC(=O)c1ccco1 | 2 | 6% | 0% | -6% | -43
COc1ccc(CNc2oc(COc3ccccc3)nc2C#N)cc1 | -17 | 0% | -10% | 3% | -78*
COc1ccc(NC(=O)C(c2ccccc2)N2CCN(c3ccccn3)CC2)cc1Cl (centres undefined) | 15 | -7% | 4% | 0% | -109*
CCC(C)NC(=O)CN1C(=O)NC2(CCc3ccccc3C2)C1=O (centres undefined) | 0 | 3% | -3% | 1% | -77*
c1ccc2c(NC3CCCC3)nnc(NC3CCCC3)c2c1 | 7 | 56% | -9% | -4% | -82*
CCN(CC(=O)Nc1ccc(OC)cc1)C(=O)CCS(=O)(=O)c1ccc(C)cc1 | -8 | 3% | -9% | 6% | -13
CCN(Cc1ccccc1)C(=O)C(CC(C)C)NS(=O)(=O)c1ccc2c(c1)CCN2C(C)=O (centres undefined) | · | · | -5% | -4% | ·
O=C(CNC(=O)/C(=C/c1ccccc1)NC(=O)c1ccc(Br)cc1)OCc1ccccc1 | i | -2% | -12% | 0% | -85*
O=C(NCCCN1CCc2ccccc2C1)Nc1ccc(Cl)cc1 | -6 | 3% | -21% | 7% | -87*
CN1CCc2c(sc3c2c(=O)n(-c2ccccc2)c2nnc(SCc4ccc(Cl)cc4)n32)C1 | -186* | -1% | ? | 0% | -12
COc1ccc(NC(=O)CC(C)NCCCN2CCCC2=O)cc1 (centres undefined) | -333* | 3% | 6% | 14% | 7
CCCOP(=O)(c1ccc(N(C)C)cc1)C(Nc1ccccc1)c1ccc(N(C)C)cc1 (centres undefined) | 1 | -2% | -9% | 0% | -21
CCOC(=O)C1(CCOc2ccccc2)CCN(Cc2ccc3c(c2)OCCO3)CC1 | 60 | 0% | -7% | -2% | -39
Cc1ccc(OC(=O)c2cc(-c3ccc4c(c3)OCCO4)on2)c(C)c1 | · | · | ? | 3% | ·
COc1ccc(O[C@H]2C=C[C@@H](c3ccccc3)O[C@H]2COC(=O)CC/C(C)=N\OC[C@@H](O)[C@H]2O[C@H]3OC(C)(C)O[C@H]3[C@@H]2O)cc1 | · | · | 5%[15.3 µM] | · | ·
OC(COc1ccccc1)CN1CCC(Cc2ccccc2)CC1 (centres undefined) | 0 | -4% | -8% | 5% | -115*
CCCCn1c(=N)n(CC(O)COc2ccc(C)cc2)c2ccccc21 (centres undefined) | -83* | -2% | -17% | 2% | -90*
COC(=O)c1c(NC(=O)CCCOc2ccc(C(C)(C)C)cc2)sc2c1C(C(=O)OC)CC2 (centres undefined) | · | · | -16% | -3% | ·
O=C1/C(=C\c2ccccc2)CN(C(=O)CCN2CCCCC2)C/C1=C/c1ccccc1 | -17 | -4% | · | 3% | -75*
Cc1nc2cc(NC(=O)Nc3cccc([N+](=O)[O-])c3)ccc2n1C | 2 | -4% | -5% | 5% | -75*
OCCC1CN(Cc2cc(F)ccc2F)CCN1CCCc1ccccc1 (centres undefined) | 25 | -5% | -16% | -9% | -21
CC(C)(C)c1ccc(OCCCN2CCCC2)cc1 | 40 | -3% | -5% | 7% | -86*
CC(C)N(C)C1CCN(C(=O)Nc2ccc(Cl)cc2)CC1 | 18 | -2% | -9% | 1% | -198*
COc1ccc(Nc2c(-c3ccc(C)cc3)nc3cnccn23)cc1 | -10 | -18% | ? | 5% | -86*
SMILES | KCNH2 WT inh | S-ASM inh | Apoferritin bind | IDH1 R132H inh | KCNH2 3.1 inh
O=C(CSc1ncc2c(n1)-c1ccccc1N(Cc1ccc(F)cc1)S2(=O)=O)c1ccc(Cl)cc1 | · | · | -7% | -8% | ·
CCCN(C(=O)c1cc2c(=O)n(CC)c3ccccc3c2s1)c1ccccc1F | · | · | -5% | -17% | ·
O=C(/C=C1\NC2(CCCC2)Cc2ccccc21)C(=O)N/N=C/c1ccccc1O | -22 | -11% | -18% | 9% | -85*
CCCCCc1c(C)c(C#N)c2nc3ccccc3n2c1-n1ccnc1C | 1 | 18% | -11% | -3% | -8
O=C(Nn1cnnc1)c1ccc(Br)s1 | -1 | -6% | -8% | -4% | -186*
COc1ccc(C)cc1Nc1nc2c(S(=O)(=O)c3cc(C)ccc3C)nnn2c2ccsc12 | · | · | 0% | -17% | ·
O=[N+]([O-])c1ccc(OCCCCN2CCCCC2)cc1 | 58 | 2% | 4% | -1% | -27
COc1cc2c(C)nc3c(c(C)nn3-c3ccccc3)c2cc1OC | 18 | 35% | -4% | 1% | -81*
COc1ccc(C(CCNC(C)c2ccccc2)c2ccc(F)cc2)cc1 (centres undefined) | -76* | -1% | -3% | 0% | -2
OCC1(CCOc2ccccc2)CCN(Cc2ccc(OC(F)F)cc2)CC1 | -131* | -1% | -8% | 10% | -111*
O=C(c1ccccc1)N1CCc2cc(CNS(=O)(=O)c3ccccc3Cl)ccc21 | · | · | -2% | -12% | ·
Clc1ccc(OCCCNCc2ccccc2)c(Br)c1 | 4 | 0% | -10% | 12% | -21
CCOC(=O)c1cc(CC)sc1/N=C/C1C(=O)CC(C)(C)CC1=O | -25 | 1% | 2% | 1% | -75*
COc1ccc(CNC(=O)c2ccc(NC(=O)N3CCCCc4ccccc43)cc2)c(OC)c1 | · | · | 1% | 5% | ·
CCOC(=O)Cn1c(=O)n(C2CCCCC2)c2nc(-c3ccc(OCC)cc3)nc(C(N)=O)c21 | · | · | -4% | -11% | ·
O=S(=O)(c1ccccc1)c1nnn2c1nc(Nc1ccccc1)c1cc(Cl)ccc12 | · | · | -5% | 5% | ·
